Only some compounds are listed: those with a hit (about 5.8% of all), similar ones and a draw of the others.
MCF10A rerep = inducers of DNA re-replication in MCF 10A breast cells. MCF 10A DNA re-replication, Hoechst nuclear intensity, 48 h. Potency, µM (top dose mostly 46.1 µM), hits mostly activators. 2.9% of 350,000 active. AID 624296; further: nearly all actives have a fitted effect of over 50% in size
ALOX12 inh = ALOX12 (human) lipoxygenase inhibition | P18054 | purified 12hLO, xylenol orange hydroperoxide absorbance | Potency, µM (top dose mostly 108 µM), actives largely listed as inhibitors | 1.1% of 580,000 active | AID 1671190
Target sequence (P18054 whole entry, looked up): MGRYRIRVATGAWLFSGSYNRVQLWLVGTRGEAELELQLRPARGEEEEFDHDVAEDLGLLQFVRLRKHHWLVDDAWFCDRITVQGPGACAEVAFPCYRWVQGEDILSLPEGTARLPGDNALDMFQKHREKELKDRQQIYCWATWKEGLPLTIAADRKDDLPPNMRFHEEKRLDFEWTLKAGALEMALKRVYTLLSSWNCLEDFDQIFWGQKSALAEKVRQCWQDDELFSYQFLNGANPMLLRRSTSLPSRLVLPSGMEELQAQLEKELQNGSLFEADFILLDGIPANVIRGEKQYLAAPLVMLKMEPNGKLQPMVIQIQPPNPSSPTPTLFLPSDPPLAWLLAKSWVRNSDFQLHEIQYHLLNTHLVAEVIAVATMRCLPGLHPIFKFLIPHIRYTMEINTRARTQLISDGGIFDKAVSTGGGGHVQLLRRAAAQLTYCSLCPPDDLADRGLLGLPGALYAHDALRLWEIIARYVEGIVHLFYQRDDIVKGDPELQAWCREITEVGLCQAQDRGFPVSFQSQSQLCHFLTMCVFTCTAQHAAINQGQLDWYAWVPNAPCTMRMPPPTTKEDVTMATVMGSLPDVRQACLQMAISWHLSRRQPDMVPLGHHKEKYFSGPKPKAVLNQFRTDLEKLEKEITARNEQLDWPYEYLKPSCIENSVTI
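Hydroperoxide product was detected by ferrous iron/xylenol orange as the 573 to 405 nm absorbance ratio. Arachidonic acid at 40 uM (final) was turned over for 30 min at room temperature by 150 nM human 12hLO, pH 7.0 Hepes buffer, after 15 min compound preincubation.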
PINK1 modulator = PINK1 expression modulation; Potency, µM (highest dose often 76.6 µM), actives largely listed as activators; 0.2% of 410,000 active; PINK1 immunofluorescence, high-content cytometry, 24 h; AID 624263; active means well fitted activation curve with a large enough effect; inconclusive means small, poorly fitted or top-dose-only effect; cell line not stated here; further: nearly all actives have a fitted effect of over 65% in size
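Stable cell line treated 24 h with compounds at 5 concentrations (CCCP controls), then fixed and immunostained for PINK1 plus nuclear and cell stains; PINK1 immunofluorescence quantified by laser-scanning microplate cytometry.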
KB-3-1 cytotox = KB-3-1 parental cell cytotoxicity | KB-3-1 viability, CellTiter-Glo ATP luminescence, 72 h | Potency, µM (top dose mostly 46.1 µM), most hits filed as cytotoxic | 1.4% of 400,000 active | AID 1347075; further: nearly all actives have a fitted effect of over 60% in size
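Screening of KB-3-1 cells (DMEM, 10% FBS, phenol-red free) ran from lowest to highest compound concentration; after 72 h at 37 °C viability was read luminescently and curves fitted.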
SW480 rerep = induces DNA re-replication in SW480 colon adenocarcinoma cells; SW480 DNA re-replication, Hoechst DNA content imaging, 48 h; Potency, µM (top dose mostly 46.1 µM), hits mostly activators; AID 624297; 1.8% of 340,000 active; further: nearly all actives have a fitted effect of over 55% in size
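Compounds, transferred as 23 nL by pin tool, were incubated with cells for 48 hr; DNA content per nucleus was then quantified by Hoechst staining and fluorescence plate imaging.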
KB-V1 MDR tox = kills drug-selected multidrug resistant KB-V1 cells | KB-V1 MDR cells viability, CellTiter-Glo, 72 h | Potency, µM (doses to about 46.1 µM), actives largely listed as cytotoxic | 3.4% of 400,000 active; further: nearly all actives have a fitted effect of over 60% in size
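KB-V1 cells (P-gp-expressing MDR subline of KB-3-1) in phenol-red-free DMEM with 10% FBS were exposed to library compounds over a concentration series for 72 h at 37 degrees C. Viability read by CellTiter-Glo luminescence; concentration-effect curves fitted after normalization.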
Numbers stand for hits; . = inactive; ? = inconclusive; / = no result given; ! = a repeat was not active; [ ] = another dose, or the depositor's remark. Unless noted, the call rests on the fitted dose curve; in most records, active means well fitted curve in the direction sought with a large enough effect; inconclusive means small, poorly fitted or top-dose-only effect, or another doubt; inactive means no such curve, though single readings can be large; an effect the other way counts as inactive or inconclusive.

SMILES	MCF10A rerep	ALOX12 inh	PINK1 modulator	KB-3-1 cytotox	SW480 rerep	KB-V1 MDR tox
O=[N+]([O-])c1cc(CN2CCCC2)ccc1Sc1ccc(Cl)cc1	10.3µM	?	?	?	.	?
O=C1NC(Cc2c[nH]c3ccccc23)C(=O)N1Cc1ccccc1 (stereo unspecified)	.	.	.	.	.	.
CCNC(=O)NC(=O)C(C)N(C)Cc1ccco1 (stereo unspecified)	/	.	/	/	/	/
COc1ccc(NC(=S)NC23CN4CN(CN(C4)C2)C3)cc1	.	.	.	.	0.52µM	.
Cc1cc(COc2ccc(S(=O)(=O)c3ccccc3)cc2)on1	/	.	/	/	/	/
CCN(CC)S(=O)(=O)c1ccc(OC)c(NC(=O)c2cc3c(=O)n4ccccc4nc3s2)c1	16µM	.	.	.	.	.
COc1ccc(C(=O)CCN2CCN(c3ccccc3F)CC2)cc1	5.8µM	.	.	.	?	.
CSc1ccccc1C(=O)Nc1cccc(C)c1C	/	.	/	/	/	/
C=CCNC(=O)N1CCC(O)(c2csc(CN3CCc4ccccc4C3)n2)CC1	/	.	/	/	/	/
Cc1ccc(Sc2csc(-c3ccccc3)n2)cc1	/	.	/	/	/	/
Cc1c(C)n(CCN(C)C)c2ncn3nc(COc4ccc(Cl)cc4)nc3c12	/	.	/	/	/	/
CCn1nc(C)c2ccn(CC(=O)NCc3ccccc3C(F)(F)F)c(=O)c21	/	.	/	/	/	/
CN1CCN(c2ccc([N+](=O)[O-])cc2C(=O)c2ccc(Cl)cc2)CC1	11.6µM	?	.	2.31µM	8.2µM	4.61µM
CC(=O)c1sc(Nc2nc3ccc(F)cc3s2)nc1C	?	.	?	.	9.2µM	.
Cc1ccc(CN2C(=O)N/C(=C/c3ccc(-c4ccc(C(=O)O)cc4)o3)C2=O)cc1	8.2µM	?	.	.	4.61µM	.
COC(=O)c1ccc(/C=C/c2c(-c3ccsc3)oc3ccc(N4CCOCC4)cc23)cc1	5.8µM	?	.	?	.	.
COc1cccc(NC(=O)N2CCCC(C(=O)Nc3ccccc3OC)C2)c1 (stereo unspecified)	.	.	.	.	.	21µM
CSC1=N/C(=C\c2ccc(-c3ccc(Cl)cc3)o2)C(=O)S1	/	25µM	/	/	/	/
CC(C)=CCc1c2c(c3occ(-c4ccc(O)c(O)c4)c(=O)c3c1O)C=CC(C)(C)O2	9.2µM	40µM!	.	?	.	.
CCCCOCCCNC(=S)Nc1ccc(S(=O)(=O)N2CCOCC2)cc1	.	.	.	?	.	18µM
CCOc1ccc(NC(=O)CCN2CCN(c3ccccc3F)CC2)cc1	?	.	.	?	18µM	?
Cc1cccc(CC(=O)N2CC(C(=O)NCCc3ccncc3)C3(CCOCC3)C2)c1 (stereo unspecified)	/	.	/	/	/	/
COc1ccccc1N1CCN(C(=O)c2ccc3nc(-c4ccco4)c(-c4ccco4)nc3c2)CC1	23µM	?	.	?	?	23µM
Nc1nc2ccccc2cc1C(=O)NCCCCc1ccccc1	/	/	.	.	/	2.59µM
Cc1cccc(N2CCN(C(=O)c3c(-c4ccccc4)noc3C)CC2)c1C	3.7µM	.	.	?	?	3.7µM
SMILES	MCF10A rerep	ALOX12 inh	PINK1 modulator	KB-3-1 cytotox	SW480 rerep	KB-V1 MDR tox
COc1ccc(NC(=S)NC(=O)c2ccccc2)cn1	.	?	.	.	?	.
O=C(NC(C1CC1)C1CC1)c1cccnc1	/	.	/	/	/	/
CCn1c(=O)cc(SCC(=O)NCc2ccc(C)o2)c2ccccc21	20.6µM	.	.	.	.	?
O[C@@H]1CN(CC2CCCCC2)[C@@H](c2ccccc2)C[C@H]1n1cc(-c2ccc(F)cc2)nn1	/	.	?	16.4µM	/	.
O=C1N(c2ccccc2C(F)(F)F)OC1(Cc1ccccc1)c1ccccc1 (stereo unspecified)	?	.	.	.	?	.
Cn1nc(C(=O)OCC(=O)c2ccc(C3CCCCC3)cc2)c2ccccc2c1=O	/	.	/	/	/	/
COc1ccc(/C=C2\N=C(C(C)(C)C)OC2=O)c(OC)c1	23.1µM	.	.	.	.	.
CCOc1ccc(NC(=O)CN(C)C(=O)c2cc(-c3ccco3)nc3ccccc23)cc1OCC	.	?	.	.	.	?
COCCN(C(=O)COC(=O)c1ccccc1Oc1ccccc1)c1c(N)n(Cc2ccccc2)c(=O)[nH]c1=O	.	.	.	?	20.6µM	.
CC(NC(=O)CC(c1ccccc1)c1cc(Cl)ccc1O)c1ccccc1 (stereo unspecified)	?	.	.	?	.	21µM
O=C1C(=O)c2ccccc2C(O)=C1c1cccc([N+](=O)[O-])c1	.	?	.	?	23.1µM	?
CCc1ccc(-c2cc3c(=O)[nH]nc(SCC(=O)NC(C)CC)n3n2)cc1 (stereo unspecified)	/	.	/	/	/	/
COC(=O)c1sc(NC(=O)C2CCCCC2)c(C(=O)OC)c1C	/	.	/	/	/	/
C=CCc1c(O)c(CC)cc2c(C)cc(=O)oc12	.	.	.	.	12µM	.
Cc1ccccc1-c1ncnn1-c1sc2c(c1C#N)CCCCC2	/	?	.	.	/	.
CCc1nc(-c2c3n(c(=O)n(Cc4cc(F)ccc4F)c2=O)CCCCC3)no1	/	.	/	/	/	/
CCOC(=O)c1ccc(N=c2sc(C(=O)OC)cc(=O)n2-c2ccc(C(=O)OCC)cc2)cc1	?	.	.	?	?	?
COc1ccc(NS(=O)(=O)c2cc([N+](=O)[O-])ccc2NN=Cc2ccccc2OCC(=O)O)cc1	20.6µM	?	.	.	?	.
Cc1ccsc1/C=N\Nc1cn[nH]c(=O)c1Cl	?	.	.	4.61µM	.	2.59µM
CCOC(=S)SCc1cn2ccc(C)cc2n1	16µM	.	.	.	.	.
COc1ccccc1C(=O)Nc1ccc(S(=O)(=O)N2CCCC2)cc1	.	.	.	.	.	18µM
CC(=O)c1cccc(NC(=O)Cc2c(C)c3ccc(O)cc3oc2=O)c1	/	.	/	/	/	/
CN(C)C(=O)CN1CCN(C(=O)c2cc(-c3cccnc3)nc3ccccc23)CC1	/	.	/	/	/	/
O=C1c2ccccc2NC(c2cnn(-c3ccccc3)n2)N1c1ccc2c(c1)OCO2 (stereo unspecified)	/	.	/	/	/	/
COCCN1C(=O)CS(=O)(=O)C12CCN(C(=O)Cc1cccc(OC)c1)CC2	/	.	/	/	/	/
Cc1ccccc1NC(=O)Cc1nc(COC(=O)c2ncc(Cl)c(Cl)c2Cl)cs1	?	.	.	.	6.5µM	.
